Consider 49 compounds from PubChem BioAssay AID2685 (National Center for Advancing Translational Sciences (NCATS), 2010).

Screen size: about 320,000 compounds; about 2,100 (0.66%) were called active. About 53% were inconclusive and are not listed. The call rests on the fitted dose curve; in most records, active means well fitted inhibition curve with a large enough effect in the signal ratio, with a control signal flat (not every such curve was filed as active); inconclusive means small, poorly fitted or top-dose-only effect, or effect the other way, or a change in a side signal; inactive means flat fitted curve, though single readings scatter; the % refers to the signal ratio. The full list was thinned out, with actives kept by preference.
Potency means the concentration at half of the fitted maximal effect.

A short description of this test: qHTS Assay for Lipid Storage Modulators in Drosophila S3 Cells.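 On cell number change: cells counted by Cell Tracker Red CMTPX staining in the red channel.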 On lipid storage change, negative = inhibition: on the % scale 0 is the no-effect control and ±100 the full control effect. To be noted: BODIPY lipid droplet fluorescence, 18-24 h, cells fed with added oleic acid; cell number change: measured here: cell count max response; series mostly up to 46.1 µM; lipid storage change, negative = inhibition: at the top concentration. In outline: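 Laser-scanning cytometry quantifies lipid droplet accumulation (500–530 nm total intensity; droplet/cell object ratio) in oleic acid-fed (400 uM added) Drosophila S3 cells treated with a concentration series. 20 uM Triacsin C defined 100% inhibition.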
(In general: Quantitative high-throughput screening tests each substance at several concentrations.)
As to `O=C(Cn1cnc2c(cnn2-c2ccccc2)c1=O)Nc1cc(S(=O)(=O)N2CCOCC2)ccc1Cl`, the Potency is 25.9 µM (active) and the cell number change is -7.78%. With `CC(C)(C)N(Cc1ccccc1)C(=O)COC(=O)CNS(=O)(=O)c1ccc2ccccc2c1`, the result was inactive and the cell number change came out at -5.96%.

As for `O=C(/C=C/c1ccco1)N(Cc1ccccc1F)C1CCS(=O)(=O)C1` (stereo unspecified), the “lipid storage change, negative = inhibition” value is 23.1% (inactive) and the cell number change was 19.4%.

Turning to `CC1CCCN(CCC(=O)c2ccc(Br)cc2)C1` (stereo unspecified), the “lipid storage change, negative = inhibition” value is 4.51% (inactive) and the cell number change is -9.39%. For `O=C(Nc1ccc(Br)cc1)C1CCCN(C2=NS(=O)(=O)c3ccccc32)C1` (stereo unspecified) the same measures were 7.4% (inactive) and 0.774%. For `Cc1ccc(N(CC(O)CN(C)C)S(=O)(=O)c2ccccc2)cc1` (stereo unspecified), the Potency is 5.17 µM (active) and the cell number change is 1.33%.

As for `COc1cc(C(=O)OCC(=O)Nc2cccc(S(=O)(=O)N3CCOCC3)c2)ccc1OCC(C)C`, the “lipid storage change, negative = inhibition” value was 15% (inactive) and the cell number change came to 0.792%. For `O=C(c1ccccc1)N1CN2CN(C(=O)c3ccccc3)CC([N+](=O)[O-])(C2)C1` the same measures were 9.02% (inactive) and 6.5%.

Take `CC(Sc1nccn1C)C(=O)Nc1ccccc1` (stereo unspecified): the “lipid storage change, negative = inhibition” value was 7.52% (inactive) and the cell number change was -8.41%. For `O=C(O)CCc1ccc(-c2ccc(F)cc2)n1Cc1ccco1` the same measures were 3.2% (inactive) and -0.476%. For `O=[N+]([O-])c1ccc(Cl)c(/C=N/N2CCN(Cc3ccccc3)CC2)c1` the same measures were 12.3% (inactive) and -3.29%. For the compound `COc1ccc(C2CC(=O)c3sc(NC(C)=O)nc3C2)cc1` (stereo unspecified), the compound was called inactive and the cell number change was 20.9%. For the compound `CCCCC(O)(CCCC)C(=O)NN(C(=O)OCC)c1ccccc1`, the “lipid storage change, negative = inhibition” value was -7.04% (inactive) and the cell number change was 11.1%.

In the case of `Cc1nc(SCC(O)CCl)c([N+](=O)[O-])[nH]1` (stereo unspecified), the “lipid storage change, negative = inhibition” value was -0.122% (inactive) and the cell number change is 21.1%. Regarding `Cc1ccsc1C=Nc1ccc(O)cc1`, the call was inactive and the cell number change was -20.6%.

Turning to `COc1ccc2[nH]cc(CCNC(=O)CCC3CCCCC3)c2c1`, the Potency is 16.4 µM (active) and the cell number change is -11.7%.

As to `COc1ccc(CCNC(=O)C2CCC(=O)N2Cc2ccccc2Cl)cc1OC` (stereo unspecified), the “lipid storage change, negative = inhibition” value is -20.8% (inactive) and the cell number change is -14.8%.

As to `CCOC(=O)c1c(NC(=O)Cn2cnc([N+](=O)[O-])n2)sc2c1CCC(C)C2` (stereo unspecified), the “lipid storage change, negative = inhibition” value was 6.52% (inactive) and the cell number change is 2.74%. As for `CCN(C(=O)CN1CCN(c2ccccc2)CC1)c1c(N)n(Cc2ccccc2)c(=O)[nH]c1=O`, the Potency was 13 µM (active) and the cell number change worked out at -21.7%. In the case of `CCCCC/C=C\C/C=C\C/C=C\C/C=C\CCCC(=O)O`, the “lipid storage change, negative = inhibition” value was -8.8% (inactive) and the cell number change turned out to be -29.6%. `CS(=O)(=O)N(CC(=O)Nc1ccccc1-c1ccccc1)c1ccccc1`: the “lipid storage change, negative = inhibition” value was 3.31% (inactive) and the cell number change was found to be 6.57%. For `Cc1ccc(C(=O)CSc2nnc(-c3ccccc3)n2-c2ccccc2)o1` the same measures were 12.7% (inactive) and 6.85%. In the case of `O=C(O)COc1ccc(/C=N/NC(=O)c2ccccc2Br)cc1`, the “lipid storage change, negative = inhibition” value was -20% (inactive) and the cell number change was -13.2%. On to `CCN1C(=O)[C@@H]2[C@@H](c3ccc(-c4ccc5c(c4)OCO5)c(OC)c3)N3CCCC[C@@]3(C(=O)OC)[C@@H]2C1=O`, for which the outcome was inactive. For `Cc1ccc(/C=C2\SC(=S)N(CCCC(=O)NNC(=O)c3ccccc3O)C2=O)cc1`, the compound was classed as inactive and the cell number change is 17.7%. Consider `CCN(CC)CCCN1C(=O)C2C(C(=O)Nc3ccc(C(C)C)cc3)C3C=CC2(O3)C1C(=O)NC1CCCCC1` (stereo unspecified), for which the Potency was 16.4 µM (active) and the cell number change is 8.06%.

Turning to `O=C1c2cccc([N+](=O)[O-])c2C(=O)N1c1cccnc1`, the result was inactive.

Take `O=C(NCC1CCCO1)c1ccc2c(c1)C(=O)N(C1CCCCC1)C2=O` (stereo unspecified): the result was inactive and the cell number change is 2.66%. For `Cc1ccc(S(=O)(=O)CCC(=O)Nc2nc(C(C)(C)C)cs2)cc1`, the Potency was 23.1 µM (active) and the cell number change is -1.15%.

Turning to `COc1cc2c(cc1OC)C(c1ccc(C)cc1)NC(=O)C2` (stereo unspecified), the compound was called inactive.

In the case of `CC(=O)c1ccc(S(=O)(=O)N2CCN(CC(=O)Nc3ccccc3C(=O)NC3CC3)CC2)cc1`, the Potency is 6.51 µM (active) and the cell number change is -1.96%. With `Cc1cccc(-c2noc(CN(C(=O)C34CC5CC(CC(C5)C3)C4)C(C)C)n2)c1`, the result was inactive and the cell number change was 15.9%.

As to `Cc1cc(=O)[nH]c(SCC(=O)Nc2nc3c(s2)CCCC3)n1`, the “lipid storage change, negative = inhibition” value was -0.416% (inactive) and the cell number change was 12.9%.

As for `COc1cc(C(C(=O)NC(C)(C)C)N(C(=O)CNC(=O)c2cccs2)c2ccc(C(C)C)cc2)cc(OC)c1OC` (stereo unspecified), the compound was called inactive and the cell number change was determined as 12.2%. Consider `CCOc1ncccc1-c1nc(-c2cccs2)no1`, for which the “lipid storage change, negative = inhibition” value is 21.8% (inactive) and the cell number change was -0.414%. As for `CCS(=O)(=O)Nc1cccc(-c2ccc3nnc(-c4cccnc4)n3n2)c1`, the Potency is 5.8 µM (active) and the cell number change is -27%.

On to `CNC(=O)/C(=C\c1cccc(Oc2ccccc2)c1)NC(=O)c1ccccc1`, for which the “lipid storage change, negative = inhibition” value was -0.332% (inactive) and the cell number change was found to be 2.1%. For `Cc1ccc(C(=O)O)cc1S(=O)(=O)N1CCC(C(=O)O)CC1` the same measures were 16% (inactive) and -0.135%. For `O=C(/C=C/c1ccc(F)cc1)NCc1cccs1` the same measures were 20.7% (inactive) and 12.4%. For `O=C(NCCCn1ccnc1)Nc1ccc(Cl)cc1` the same measures were 1.02% (inactive) and -5.93%.

For `CCN(CC)CC(=O)N1c2ccccc2Oc2c(c(=O)n(C)c(=O)n2C)C1c1cccc([N+](=O)[O-])c1` (stereo unspecified), the “lipid storage change, negative = inhibition” value is 9.31% (inactive) and the cell number change came to 16%. On to `Cc1c(NC(=O)/C=C/c2ccc(S(=O)(=O)N3CCOCC3)cc2)c(=O)n(-c2ccccc2)n1C`, for which the “lipid storage change, negative = inhibition” value was 5.25% (inactive) and the cell number change came out at 8.27%. `CSc1nnc(C)c(=O)n1COC(=O)COc1ccc(F)cc1`: the compound was classed as inactive. `CC(C)N1C(=O)N(c2ccccc2)C(C)(O)CC1(C)C` (stereo unspecified): the “lipid storage change, negative = inhibition” value was 7.15% (inactive). Consider `CCc1noc(C)c1C(=O)Nc1cccc2ncccc12`, for which the Potency was 2.31 µM (active) and the cell number change was -8.65%. Consider `CC(CC(=O)N1CCN(c2cccc(Cl)c2)CC1)S(=O)(=O)c1ccc2c(c1)NC(=O)CO2` (stereo unspecified), for which the Potency was 6.51 µM (active). For `COc1ccccc1N(CC(=O)Nc1ccc(Cc2ccncc2)cc1)S(=O)(=O)c1ccccc1`, the Potency was 7.31 µM (active) and the cell number change is 27.6%. As for `CN(c1ccccc1)S(=O)(=O)c1ccc(C(=O)OCC(=O)N2CCOCC2)cc1`, the call was inactive. In the case of `Nc1ncc2c(n1)CCN(c1ccc([N+](=O)[O-])cc1)C2`, the Potency was 23.1 µM (active) and the cell number change amounted to -20.7%.
